From PubChem BioAssay
Calls of active or inactive are those of the source.

tested on: XIP peptide (Xip251-270) binding; assay: XIP fragment 251-270 binding compounds – biochemical, small-molecule microarray, fluorescence 635/667 nm, 0.1 µg/mL protein, primary screen (AID 1182); conditions: fluorescent protein binding, 635 nm, higher = more signal, called active from +8 up or from −8 down

Composite z-score, inactive:
CC(=O)OCC1C2CC[C@H]3C(OCc4ccc(F)cc4C(F)(F)F)OC[C@]4(C)[C@H]3C2=C(CN4C(=O)OC(C)(C)C)[C@H](C)C1COC(C)=O (stereo partly specified) -0.07
O=C1[C@H]2C=C(I)[C@H](C[C@@H]2c2ccccc2)[C@@]12CO2 -0.432
NC(=O)N1C(=O)C2C(C1=O)C1C=C(CCCO)C2C(c2ccc(CN3CCCC3)cc2)N1Cc1sc2ccccc2c1Cl (stereo unspecified) -0.211
CCCCC(=C=CC[C@H](O)c1ccc(CO)o1)CCO 0.234
O=C(NCC(O)CO)C1N=C(c2ccc(OCCCO)cc2)N(c2ccccc2)O1 (stereo unspecified) 0.654
CCCCCC1=C2CNC(CC(C)C)(C(=O)OC)C=C2C(C)C1=O (stereo unspecified) 0.814
COc1ccc([Si](C)(C)[C@H]2[C@H](CC(=O)N3CCC[C@H]3CO)O[C@@]3(C(=O)N(Cc4ccc(N5CCCCC5=O)cc4)c4ccccc43)[C@@H]2C)cc1 0.214
CN(C)CCCCNC(=O)[C@H]1C[C@H]2C(=O)N3CCC[C@H]3C(=O)N2[C@H]1c1cccc(OCCO)c1 0.683
C=CCC(OC(C)=O)[C@@H]1[C@@H](N(Cc2ccc(-c3ccccc3)cc2)C(=O)c2cccc3ccccc23)c2cc(OCCCO)ccc2N1C(=O)Cc1ccc(OC)cc1 (stereo partly specified) 0.15
COc1ccc(C(=O)Nc2ccc3c(c2)[C@@]2(O[C@H](CCO)[C@@H]([Si](C)(C)c4ccc(OC)cc4)[C@@H]2C)C(=O)N3Cc2ccccc2)cc1 0.396
CCOC(=O)C1=CCC(c2cc3ccccc3[nH]2)N(CCN2CC(C(=O)OCC)=CCC2c2cc3ccccc3[nH]2)C1 (stereo unspecified) 0.401
CCCC[C@H]1OB(O)C[C@H]2C1=C(COc1ccccc1)C[C@H]1C(=O)C=CC(=O)[C@H]12 0.0738
C=CCNC(=O)[C@H]1[C@@H]2C(=O)O[C@@H](c3ccccc3)[C@@H](c3ccccc3)N2[C@@H](c2ccc(OCCO)cc2)[C@]12C(=O)Nc1ccccc12 1.43
O=C(NCc1ccccc1)[C@@H]1c2ccccc2C(=O)N(Cc2cc(C(F)(F)F)cc(C(F)(F)F)c2)[C@H]1c1ccc(CO)cc1 0.722
CN1C(=O)C2C(C3CC3)C=C3CN(Cc4cccc(Cl)c4)[C@@H]([C@@H](O)Cc4ccccc4)C3C2C1=O (stereo partly specified) 0.163
COc1ccc([Si](C)(C)[C@@H]2[C@@H](CC(=O)N3Cc4ccccc4C[C@H]3CO)O[C@]3(C(=O)N(Cc4cccc(N5CCOC5=O)c4)c4ccccc43)[C@H]2C)cc1 0.0848
C=C(COC)/C(=C/C[C@@H](OC(C)=O)c1ccccc1OCCO)c1cnc2ccccc2c1 0.534
C=CCN1C(=O)[C@@]2(O[C@@H](CCn3cc([C@H](O)c4ccccc4)nn3)[C@H]([Si](C)(C)c3ccc(OC)cc3)[C@H]2C)c2cc(N3C(=O)c4cccc5cccc3c45)ccc21 0.185
COc1ccc(C(O)C2C=CC3C(=O)N(c4ccccc4)C(=O)C3N2Nc2ccc([N+](=O)[O-])cc2)c2ccccc12 (stereo unspecified) 0.314
C=C(CCCC)/C(=C/C[C@H](OC(=O)c1ccncc1)c1ccc(OCCO)cc1)c1cnc2ccccc2c1 1.51
CO[C@H]1O[C@H](CO)[C@@H](OC(=O)Nc2ccc3c(c2)OCO3)[C@H](OC(=O)Nc2ccccc2-c2ccccc2)[C@H]1OC(=O)Nc1ccccc1-c1ccccc1 0.667
CC1CC/C=C\[C@H]2OC34C=CCN(c5ccc(Cl)cc5)C(=O)[C@H]3N(CCCCCCO)C(=O)[C@]4(C)C2C(=O)O1 (stereo partly specified) 0.675
O=C1NC(=O)C2C1C=CC(C(O)c1ccc([N+](=O)[O-])cc1)N2Nc1ccccn1 (stereo unspecified) -0.254
O=C(N1CCOCC1)[C@@]1(Cc2ccccc2)COC(c2ccc(OCCCO)cc2)=N1 0.509
C=CCC(OC(C)=O)[C@@H]1[C@@H](N(Cc2cccc3ccccc23)C(=O)Cc2ccc(OC)cc2)c2cc(OCCCO)ccc2N1C(=O)Cc1ccc2ccccc2c1 (stereo partly specified) -0.559
COC(=O)C(CC#Cc1ccc2c(c1)[C@]1(C(=O)N2)[C@H](c2ccc(OCCO)cc2)N2[C@H](c3ccccc3)[C@H](c3ccccc3)OC(=O)[C@H]2[C@@H]1C(=O)N1CCCCCCC1)C(=O)OC 2.15
